Laboratory results reported in the supplement of paper PMC6555819.

Legend:
Experiment in all cases: PBM binding z-score (relative to random genomic background probes); higher = stronger binding; sequences stand for … in GC…GCGATTGACAGCGTAGAATGAAGG
[1] = test system: FXR:RXRa (NR concentration 270 nM, RXRa partner concentration 90 nM)
Summary of the method: (§1)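 Scanned fluorescence from custom Agilent 4×180K protein-binding microarrays was regression-normalized. Binding z-scores use random background probes as reference. Ligand-free nuclear receptor dimers were incubated on the arrays for 1 h and detected with antibodies against each partner (one per run).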

[2] = test system: LXRa homodimer (NR concentration 270 nM)
Summary of the method: as §1

[3] = test system: LXRb homodimer (NR concentration 270 nM)
Summary of the method: as §1

[4] = test system: PPARa:RXRa (NR concentration 270 nM, RXRa partner concentration 90 nM)
Summary of the method: as §1

[5] = test system: PPARg:RXRa (NR concentration 180 nM, RXRa partner concentration 90 nM)
Summary of the method: as §1

[6] = test system: PPARg:RXRa 270nM:90nM, anti-RXR (NR concentration 270 nM, RXRa partner concentration 90 nM)
Summary of the method: as §1

[7] = test system: PPARg:RXRa 30nM:10nM, anti-RXR (NR concentration 30 nM, RXRa partner concentration 10 nM)
Summary of the method: as §1

[8] = test system: PPARg:RXRa 90nM:30nM, anti-RXR (NR concentration 90 nM, RXRa partner concentration 30 nM)
Summary of the method: as §1

[9] = test system: PPARg:RXRa DBDmut IVT, anti-RXR (DBD mutation: RXRa K156A/R161A, NR concentration 270 nM, RXRa partner concentration 90 nM)
Summary of the method: as §1

[10] = test system: PPARg:RXRa IVT, anti-PPARg (NR concentration 270 nM, RXRa partner concentration 90 nM)
Summary of the method: as §1

[11] = test system: PPARg DBDmut:RXRa IVT, anti-PPARg (DBD mutation: PPARg1 K132A/R137A, NR concentration 270 nM, RXRa partner concentration 90 nM)
Summary of the method: as §1

[12] = test system: PPARg DBDmut IVT, anti-PPARg (DBD mutation: PPARg1 K132A/R137A, NR concentration 270 nM)
Summary of the method: as §1

[13] = test system: PPARg homodimer (NR concentration 180 nM)
Summary of the method: as §1

[14] = test system: PXR:RXRa (NR concentration 270 nM, RXRa partner concentration 90 nM)
Summary of the method: as §1

[15] = test system: PXR homodimer (NR concentration 270 nM)
Summary of the method: as §1

[16] = test system: RARa:RXR (NR concentration 270 nM, RXRa partner concentration 90 nM)
Summary of the method: as §1

[17] = test system: RARa homodimer (NR concentration 270 nM)
Summary of the method: as §1

[18] = test system: RARb:RXRa (NR concentration 270 nM, RXRa partner concentration 90 nM)
Summary of the method: as §1

[19] = test system: RARb homodimer (NR concentration 270 nM)
Summary of the method: as §1

[20] = test system: LXRa:RXRa (NR concentration 270 nM, RXRa partner concentration 90 nM)
Summary of the method: as §1

Row | Sequence | PBM binding z-score [1] | PBM binding z-score [2] | PBM binding z-score [3] | PBM binding z-score [4] | PBM binding z-score [5] | PBM binding z-score [6] | PBM binding z-score [7] | PBM binding z-score [8] | PBM binding z-score [9] | PBM binding z-score [10] | PBM binding z-score [11] | PBM binding z-score [12] | PBM binding z-score [13] | PBM binding z-score [14] | PBM binding z-score [15] | PBM binding z-score [16] | PBM binding z-score [17] | PBM binding z-score [18] | PBM binding z-score [19] | PBM binding z-score [20]
1 | TACCCTAGGTCATGGGCCAGTATACCACGCGAAC | 5.02 | 6.35 | 2.13 | 4.51 | 4.58 | 4.25 | 1.59 | 3.13 | 1.55 | 3.86 | 1.09 | 0.696 | 2.52 | 2.07 | 0.812 | 3.19 | 0.836 | 4.11 | 3.19 | 
2 | CGTCCAAAGTCAAAGGTCAGTGAAGAGATGACGG | 3.96 | 1.31 | 0.637 | 5.06 | 5.73 | 5.88 | 3.89 | 5.37 | 0.242 | 2.41 | 0.349 | 0.905 | 3.27 | 3.97 | 0.811 | 5.61 | 1.11 | 4.53 | 4.29 | 
3 | TAGCCTAGGTCATTCAGGGGCCACTATAGAAAGC | 4.76 | 1.27 | 1.1 | 3.95 | 2.63 | 2.83 | 0.439 | 2.09 | 2.08 | 3.19 | 0.203 | -0.136 | 2.11 | 3.08 | -0.109 | 4.13 | 0.262 | 4.11 | 3.28 | 
4 | TCTTGTAGATCAATAGAAGTTAAGAAAGTGCGCT | 0.718 | -0.154 | 0.0744 | 0.693 | -5.78e-05 | 1.83 | 3.04 | 2.6 | 1.85 | 0.217 | 0.211 | 1.07 | 0.551 | 0.615 | 0.29 | 0.734 | 0.368 | 0.0854 | -0.511 | 
5 | TCGAGTAGGTCACGGGGGCATTCAGGGATGAAGA | 6.7 | 1.07 |  | 6.09 | 9.41 | 7.99 | 5.9 | 7.7 | 6.73 | 7.67 |  |  | 3.98 | 4.92 | 1.77 | 5.53 | 1.36 | 4.66 | 4.32 | 5.3
6 | CGTCCAAGGTCATAGGAGGTCAATGAAGACAGAT | 7.84 | 6.78 | 1.44 |  | 5.9 | 6.13 | 2.88 | 5.04 | 3 | 5.13 | 0.774 | 0.632 | 4.29 | 7.13 | 6.06 | 6.16 | 1.49 |  | 5.71 | 7.73
7 | TCGTGTAGGTTACGGGGGCATTCAGGGATGAAGA | 3.84 | 1.21 |  | 4.58 | 6.02 | 6.17 | 4.82 | 5.8 | 5.22 | 6.27 |  |  | 3.1 | 3.98 | 2.98 | 3.71 | 1.46 | 3.34 | 2.92 | 3.76
8 | TATCAAAGTTCAAAGGTAACGTAAGTATCCACAC | 6.87 | 6.56 | 3.08 | 5.56 | 6.12 | 6.03 | 3.65 | 5.24 | 0.181 | 2.37 | 1.61 | 1.66 | 2.55 | 5.83 | 4.87 | 6.67 | 2.48 | 5.07 | 3.91 | 
9 | AGAATGAGGTTACCAAAGTTCAGGGAAACGCTTG | 3.73 | 7.31 | -0.0133 | 4.6 | 3.65 | 4.08 | 1.65 | 3.24 | 3.96 | 4.09 | 0.616 | 0.161 | 1.31 | 6.02 | 3.03 | 3.93 | 0.38 | 3.81 | 3.93 | 
10 | CGAACTAGGTCATCCAGGTCAGTGAATACATTGA | 5.02 | 1.02 | -0.0563 | 5.17 | 7.77 | 6.49 | 4.46 | 6.24 | 8.34 | 8.34 | 6.69 | 1.38 | 4.66 | 3.99 | 7.58 | 3.63 | 1.17 | 4.3 | 4.14 | 
11 | CGTCCAAGGTCTAGGTCAGTGAAAGAGACTCGAA | 0.449 | -0.0366 | -0.741 | 1.06 | -0.0446 | 0.357 | -0.506 | -0.014 | 0.895 | 1.61 | -1.11 | -1.28 | 0.763 |  | -0.179 | 0.514 | 0.0377 | 2.48 | 2.38 | 0.249
12 | ATATGTAGGTTGGGGTCATTCAGAAAGTAGGGAA | 5.99 | 2.32 | 4.74 |  | 7.05 | 6.09 | 3.16 | 5.4 | 3.81 | 4.46 |  | 2.36 | 3.59 | 6.18 | 3.64 | 6.42 | 3.34 | 3.75 | 4.06 | 5.41
13 | CTATGTAGGTTACGGGGGTCATTCAGTTTGAAAG | 5.4 | 2.93 |  | 6.13 | 9.31 | 7.81 | 5.47 | 7.92 | 7.41 | 7.98 |  |  | 2.65 | 6.2 | 10.9 | 6.09 | 0.56 | 3.71 | 4.09 | 5.54
14 | ATATGTAGGTTAGGGGTCATTCAGGTTGGTTCGC | 6.13 | 4.58 | 3.55 | 6.51 | 11.4 | 9.8 | 10.2 | 11 | 7.09 | 7.13 | 1.75 | 2 | 5.22 |  | 6.76 |  | 2.76 | 3.82 | 4.47 | 5.98
15 | CCTGCTAGGTCAAAGGTCAGCTAAAGCAGCTCGC | 7.56 | 2.52 | 1.05 |  |  | 10.2 | 11.3 | 12.6 | 5.89 | 7.37 | 3.16 | 2.19 | 7.33 |  | 0.666 |  | 3.79 |  | 4.91 | 6.38
